This excerpt belongs to a sample that is enriched for hits.
ALR H2O2 inh – blocks human ALR sulfhydryl oxidase activity; P55789; purified ALR, DTT oxidation, H2O2 HRP-luminol luminescence; inhibition, % (test concentration not listed); 290,000 compounds, 3.8% hits;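 active = mean replicate inhibition above about 79%, with every replicate also reaching it, limit read from the data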
HDAC3 inhib – inhibitors of human histone deacetylase 3; O15379; inhibition, % at 8.3 µM; 320,000 compounds, 0.15% hits; AID 2718; recombinant HDAC3, fluorogenic peptide/trypsin coupled, fluorescence; in the data active = inhibition above about 26%, passing the limit was not always enough
GC-B act – GC-B (human) receptor activation; P20594; HEK293-GC-B cells, CNP EC30, cGMP TR-FRET; 0% at EC30 CNP, 100% saturating CNP; activation, % at 10 µM; 370,000 compounds, 0.11% hits; AID 1920062;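 active = activation at 10 µM reaching about 35% in either raw or pattern-adjusted values, limit read from the data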
Target sequence (P20594 whole entry, looked up): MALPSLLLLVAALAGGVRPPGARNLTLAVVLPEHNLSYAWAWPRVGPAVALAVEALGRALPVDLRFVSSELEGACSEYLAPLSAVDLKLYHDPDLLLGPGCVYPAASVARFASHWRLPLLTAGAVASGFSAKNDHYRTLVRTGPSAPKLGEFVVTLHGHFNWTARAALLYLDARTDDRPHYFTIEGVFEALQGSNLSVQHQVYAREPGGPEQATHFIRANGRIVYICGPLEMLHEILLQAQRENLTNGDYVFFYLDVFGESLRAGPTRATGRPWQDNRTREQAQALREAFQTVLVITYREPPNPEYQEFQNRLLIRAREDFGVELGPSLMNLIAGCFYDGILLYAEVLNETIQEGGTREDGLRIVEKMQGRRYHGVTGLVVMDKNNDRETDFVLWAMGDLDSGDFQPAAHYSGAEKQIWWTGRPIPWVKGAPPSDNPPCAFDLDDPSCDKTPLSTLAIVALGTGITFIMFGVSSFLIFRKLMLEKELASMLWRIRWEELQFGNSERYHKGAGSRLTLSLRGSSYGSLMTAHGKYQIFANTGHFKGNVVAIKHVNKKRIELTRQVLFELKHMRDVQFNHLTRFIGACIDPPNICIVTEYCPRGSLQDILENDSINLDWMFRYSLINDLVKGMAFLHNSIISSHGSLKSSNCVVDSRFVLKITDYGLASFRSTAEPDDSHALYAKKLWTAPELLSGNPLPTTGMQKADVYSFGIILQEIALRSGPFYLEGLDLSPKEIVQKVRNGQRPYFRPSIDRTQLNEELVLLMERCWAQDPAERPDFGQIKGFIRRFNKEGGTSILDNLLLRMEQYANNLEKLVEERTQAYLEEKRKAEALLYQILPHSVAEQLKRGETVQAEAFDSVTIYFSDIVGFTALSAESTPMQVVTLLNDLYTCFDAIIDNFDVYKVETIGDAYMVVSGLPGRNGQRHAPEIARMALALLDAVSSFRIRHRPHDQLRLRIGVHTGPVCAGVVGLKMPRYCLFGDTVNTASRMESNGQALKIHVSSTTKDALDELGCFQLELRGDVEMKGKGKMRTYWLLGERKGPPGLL
GC-A act – GC-A (human) enzyme activation. AID 1671463. HEK293 GC-A cells, cGMP TR-FRET, EC30 ANP; 0% at EC30 ANP, 100% saturating ANP. P16066. 370,000 compounds, 0.14% hits. activation, % at 10 µM; in the data active = activation above about 40%
Each line names hits and unclear results; the compound was inactive in the other large screens.

O=C(O)/C=C\C(=O)Nc1ccc(N2CCN(c3ccc(Cl)c(Cl)c3)CC2)cc1	none
CCOc1ccc(Oc2c(/C=N/NC(=O)COc3ccccc3OC)c(C)nn2-c2ccccc2)cc1	HDAC3 inhib 27
CCOC(=O)C1CCCN(c2c(NCCCN(CC)c3cccc(C)c3)c(=O)c2=O)C1 (centres undefined)	ALR H2O2 inh 98
COc1cccc(C(=O)Nc2cc3c(cc2N2CCCC2)n(C)c(=O)n3C)c1	ALR H2O2 inh 99
CCN(CC)S(=O)(=O)c1ccc(NC2c3ccccc3C(=O)N2CCN2CCOCC2)cc1 (centres undefined)	none
[O-]c1c[n+](-c2ccccc2)no1	none
COc1cc(C(=O)Nc2cccc(C)c2C)c(Br)c(OC)c1OC	HDAC3 inhib inconclusive
COc1ccc(C(=O)NC(=S)NNC(=O)COc2ccccc2)cc1	ALR H2O2 inh 98.3
COc1ccc(CN(C)C(=O)CSc2nnc(C3CC3)n2C2CC2)cc1	none (no result: ALR H2O2 inh, HDAC3 inhib)
Cc1cc(NS(=O)(=O)c2ccc(Nc3nc(-c4ccc(O)cc4)cs3)cc2)no1	ALR H2O2 inh 100
COc1cccc(CNC(=O)CCNC(=O)N2CCn3c2nc2ccccc23)c1	ALR H2O2 inh 97.9
Cc1ccc(Nc2c(-c3ccc(C)o3)nc3ncccn23)cc1	none (no result: ALR H2O2 inh)
CCSC1=C(C#N)C(c2ccc3c(c2)OCO3)C2=C(CCCC2=O)N1 (centres undefined)	none
O=C(CSc1nc(O)cc(=O)n1-c1ccccc1)Nc1ccc(Br)cn1	none
C=CCn1c(-c2cccc(OCC)c2)n[nH]c1=S	none
Cc1ccc2nc(/C(C#N)=C/c3ccc(O)c(O)c3)[nH]c2c1	ALR H2O2 inh 89
CC(C)C(=O)NC(C)C(c1cccs1)N1CCN(c2ccccc2)CC1 (centres undefined)	none
O=C(Nc1cccc(C(F)(F)F)c1)c1cncs1	none
Cc1ccc(C(=O)Nc2ccccc2N2CCCCC2)cc1	none (no result: ALR H2O2 inh)
COc1cccc2c1[C@H](/C=C/c1ccccc1)[C@@H]([C@H](O)COC(C)=O)OC2	none (no result: ALR H2O2 inh, HDAC3 inhib)
Cn1c(CNc2ccc(O)cc2)nc2ccccc21	ALR H2O2 inh 98.9
C[C@H]1CN([C@@H](C)CO)C(=O)CCCn2cc(nn2)CO[C@@H]1CN(C)C(=O)OCc1ccccc1	none (no result: ALR H2O2 inh, HDAC3 inhib)
CC(C)(C)OC(=O)CN1C(=O)S/C(=C\c2ccc(-c3cccc(C(=O)O)c3)o2)C1=O	ALR H2O2 inh 96.6 (no result: GC-B act, GC-A act)
Cc1ccc(NC(=S)Nc2cccc(-c3n[nH]c(=S)o3)c2)cc1	ALR H2O2 inh 88.9
Cn1c(SCC(=O)c2ccc(O)c(O)c2)nnc1-c1ccccc1	ALR H2O2 inh 93
O=C(Nc1ccc(S(=O)(=O)Nc2ncccn2)cc1)c1ccc(S(=O)(=O)N2CCCC2)cc1	ALR H2O2 inh 96.1
Cc1nc2cc(N=NC3=C(O)CCCC3=O)ccc2s1	none
COC(=O)CSC1=C(C#N)C(c2ccc3c(c2)OCO3)C2=C(CCCC2=O)N1 (centres undefined)	ALR H2O2 inh 98.9 (no result: GC-B act, GC-A act)
COc1ccc(Cn2cc(CN3[C@H](C)COc4cc(Br)ccc4S3(=O)=O)nn2)cc1	none (no result: ALR H2O2 inh, HDAC3 inhib)
CC(C)=CCC[C@](C)(O[C@@H]1O[C@H](CO[C@@H]2O[C@H](CO)[C@@H](O)[C@H](O)[C@H]2O)[C@@H](O)[C@H](O)[C@H]1O)C1CC[C@]2(C)C1C(=O)CC1[C@@]3(C)CC[C@H](O[C@H]4O[C@@H](CO)[C@H](O)[C@@H](O)[C@@H]4O)C(C)(C)C3CC[C@]12C (some centres undefined)	none
Cc1c(CCC(=O)N[C@@H](C)C(=O)O)c(=O)oc2c(C)c3oc4c(c3cc12)CCCC4	ALR H2O2 inh 97
O=C(CSC1=NCCN1)Nc1ccccc1[N+](=O)[O-]	ALR H2O2 inh 99.5
Cc1nc2ccc(S(=O)(=O)NCC(=O)NC(C)c3ccccc3)cc2s1 (centres undefined)	none
c1ccc2c(c1)COC(CNC1CCCCC1)OC2	none
Nn1c(SCC(=O)Nc2nccs2)nnc1-c1cc(-c2ccc(F)cc2)n[nH]1	none (no result: ALR H2O2 inh, HDAC3 inhib)
CC(NS(C)(=O)=O)C(c1cccs1)N1CCN(c2ccccc2)CC1 (centres undefined)	ALR H2O2 inh 99
COc1ccc(/C=N/NC(=O)c2cccc(Br)c2)cc1CSc1ccccn1	none
Cc1ccc2nc(C)cc(N/N=C/c3cccnc3)c2c1	ALR H2O2 inh 99
Nc1nc(N2CCN(c3ccc(Cl)cc3)CC2)n[nH]1	ALR H2O2 inh 98.1
CC(=O)C1=C(O)C(=O)N(c2ccc(O)cc2)C1c1ccc(C)cc1 (centres undefined)	ALR H2O2 inh 99
O=C(NC1CCCCC1)c1cc(F)cc2c1OCOC2	none
COC(=O)C1=C(C)N(C)C(=NCc2ccc(OC)cc2)NC1c1cccc(Cl)c1 (centres undefined)	none (no result: ALR H2O2 inh, HDAC3 inhib)
CCOC(=O)c1cc(OC(C)=O)c2ccc(OC)c(OC)c2c1	none (no result: ALR H2O2 inh, HDAC3 inhib)
C=CCn1c(SCC(=O)c2cccs2)nnc1-c1cccc(OC)c1	ALR H2O2 inh 93
Cc1ccccc1CN1C(=O)CN(S(C)(=O)=O)CC1(C)C(=O)Nc1ccc2c(c1)OCCO2 (centres undefined)	none (no result: ALR H2O2 inh, HDAC3 inhib)
Cc1ccn2c(Nc3ccccc3C)c(-c3ccccn3)nc2c1	none (no result: ALR H2O2 inh)
CNc1ccc(C2(O)C(=O)c3ccccc3C2=O)cc1	ALR H2O2 inh 83
CCOC(=O)c1c(-c2ccc(C)o2)csc1NC(=S)NC(=O)c1cccs1	GC-B act 37.2
COc1ccc(OCc2nnc(SCC(=O)Nc3cccc(C(C)=O)c3)o2)cc1	ALR H2O2 inh 98.7
O=C(O)c1ccccc1NS(=O)(=O)c1ccc2c3c(cccc13)C(=O)N2	none
CN(CC(=O)N1CCCC1)S(=O)(=O)c1ccc2ccccc2c1	none
CCOc1ccc(NC(=O)CSc2nccn(-c3ccc4c(c3)OCCO4)c2=O)cc1	ALR H2O2 inh 98
CCn1c(CNC(=O)c2ccc(OC)cc2)nnc1SCC(=O)c1ccccc1	none
CC(C)c1ccc(C(=O)N2CCCCC2c2cc(C(=O)NCc3cccnc3)no2)cc1 (centres undefined)	none (no result: ALR H2O2 inh, HDAC3 inhib)
COc1cccc(-c2nc(CSCC(=O)NCC3CCCO3)c(C)o2)c1 (centres undefined)	ALR H2O2 inh 99.1
CCN(CC)c1ccc2c(C)c(CN3CCOCC3)c(=O)oc2c1	none (no result: GC-B act, GC-A act)
O=C(CC(=O)Nc1cccc(F)c1)Nc1cccc(F)c1	none
COc1ccc(CNS(=O)(=O)/C=C/c2ccc(OC)cc2CNC(=O)OC(C)(C)C)cc1	none (no result: ALR H2O2 inh, HDAC3 inhib)
COc1cc(-c2nc3cccc(C)n3c2NCC2CCCO2)ccc1O (centres undefined)	ALR H2O2 inh 99
O=C(c1ccco1)N1CCN(c2ccc(N3CCCCC3)nn2)CC1	none (no result: HDAC3 inhib)
CC1Cc2nc(SCC(=O)Nc3ccc4c(c3)OCCO4)n(C)c(=O)c2S1 (centres undefined)	ALR H2O2 inh 94
C[C@H]1[C@@H](OC(=O)Nc2cccc(Cl)c2)CC[C@@]23CCCN2C(=O)CCC[C@@H]13	none (no result: ALR H2O2 inh, HDAC3 inhib)
Cc1ccc(C2=NN=C(NC(=O)CSc3nncn3C)SC2)cc1	ALR H2O2 inh 99.5
Cc1cccc(NC(=O)CSCC(=O)Nc2sccc2C#N)c1	ALR H2O2 inh 98.4
COc1ccc(/C=C2\SC(=S)N(C(C)C(=O)NC3C=CS(=O)(=O)C3)C2=O)cc1 (centres undefined)	ALR H2O2 inh 98
Cc1ccc(S(=O)(=O)Nc2cc3c4c(c2)CCN4C(=O)CC3)cc1	none
CCCCCCSc1ccc([C@@H]2[C@@H]3C(=O)N(C)C(=O)[C@@H]3[C@]3(C(=O)OC)CCCCN23)cc1OC	HDAC3 inhib 36.1
CC1CCN(CC(=O)Nc2ccc(N3CCCCCC3)cc2)CC1	ALR H2O2 inh 98

Source: PubChem BioAssay
